In the library only some 0.54% were active in any assay of this set; here they are far more common.
PvdQ inh = blocks Pseudomonas aeruginosa PvdQ acylase activity; inhibition, % at 10 µM; purified PvdQ acylase, fluorescence plate reader; hit rate 0.063% among 340,000; in the data active = inhibition above about 30%, passing the limit was not always enough;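 also: 0% = vehicle neutral wells and 100% = reference inhibitor wells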
ERp5 inh = ERp5 (human) disulfide isomerase inhibition; Q15084; ERp5 insulin aggregation, absorbance 650 nm, 90 min; inhibition, % at 9.99 µM; hit rate 0.05% among 350,000; AID 651711;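 active = mean replicate inhibition above about 25%, with every replicate also reaching it, limit read from the data, passing the limit was not always enough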
Rtt109 HAT inh = inhibitors of Candida albicans Rtt109/Vps75 histone acetyltransferase; Q5AAJ8; purified Rtt109/Vps75, ThioGlo CoA-SH fluorescence, 4 h; inhibition, % at 34.9 µM; hit rate 0.16% among 330,000;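 active = inhibition of at least 50% in every replicate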
PDI inh = PDI (human) enzyme inhibition; P07237; PDI insulin aggregation turbidity, A650, 90 min; inhibition, % at 10 µM; hit rate 0.052% among 350,000; AID 588391;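 active = mean inhibition across replicates of 30% or more, whatever share of single replicates reach that level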
Target sequence (P07237 whole entry, looked up): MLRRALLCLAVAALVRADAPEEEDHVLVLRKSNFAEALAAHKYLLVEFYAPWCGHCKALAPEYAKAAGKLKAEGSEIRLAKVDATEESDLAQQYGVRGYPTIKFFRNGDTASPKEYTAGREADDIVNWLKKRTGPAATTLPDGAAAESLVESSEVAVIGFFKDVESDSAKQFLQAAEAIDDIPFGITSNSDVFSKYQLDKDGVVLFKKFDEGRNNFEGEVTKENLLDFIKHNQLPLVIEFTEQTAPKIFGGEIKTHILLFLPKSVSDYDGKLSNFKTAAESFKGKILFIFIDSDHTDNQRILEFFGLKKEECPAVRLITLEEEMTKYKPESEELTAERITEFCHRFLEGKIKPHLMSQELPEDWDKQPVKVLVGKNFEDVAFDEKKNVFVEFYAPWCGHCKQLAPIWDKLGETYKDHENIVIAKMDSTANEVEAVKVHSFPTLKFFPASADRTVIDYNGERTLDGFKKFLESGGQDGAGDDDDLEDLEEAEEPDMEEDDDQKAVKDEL
Efflux pump mplx = inhibitors of Candida antifungal efflux pumps expressed in yeast; hit rate 0.44% among 330,000; S. cerevisiae Candida pump triplex, Nile Red efflux; inhibition, % at 10 µM;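 active = plate passing quality check with inhibition over a set limit, or well fluorescence over plate mean plus 4 SD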;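 also: Nile Red retained in pooled yeast measured as flow cytometry median fluorescence; 0% = buffer negative control and 100% = Enniatin B positive control; higher means more Nile Red kept so more efflux inhibition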
Yeast cmpd fluor = compound fluorescence in yeast efflux pump counter-screen; shares compounds with Efflux pump mplx; S. cerevisiae AD/pABC3, flow cytometry; fluorescence ratio to DMSO, % at 10 µM; hit rate 4% among 1,700; AID 588517;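 active = fluorescence ratio to DMSO above its plate's cutoff, the plate mean ratio plus 5 SD, cut at about 210% in these data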;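 also: unstained yeast with no Nile Red so the signal is compound autofluorescence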
Mdr1 pump inh = Candida Mdr1 efflux pump inhibition | shares compounds with Efflux pump mplx | S. cerevisiae AD/CaMDR1, Nile Red efflux, flow cytometry | inhibition, % at 10 µM | hit rate 1% among 1,700; in the data active = inhibition above about 26%;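 also: 0% = DMSO vehicle and 100% = reference inhibitor; higher means more Nile Red retained so more efflux inhibition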
CaCdr2 efflux inh = inhibitors of Candida albicans Cdr2 efflux pump | S. cerevisiae AD/CaCDR2, Nile Red retention, flow cytometry | hit rate 4% among 1,700 | AID 588520 | shares compounds with Efflux pump mplx | Nile Red retention ratio vs DMSO, % at 10 µM; in the data active = Nile Red retention ratio vs DMSO above about 190%;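 also: higher ratio means more blocking of Cdr2 efflux of the dye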
Cdr1 pump inh = blocks the Candida albicans Cdr1 efflux pump in yeast | inhibition, % at 10 µM | shares compounds with Efflux pump mplx | hit rate 1% among 1,700 | S. cerevisiae AD/CaCDR1, Nile Red efflux, flow cytometry | AID 588522;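 active = inhibition above the screen-wide mean plus twice its standard deviation, cut at about 32% in these data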
* marks the source's active call; other numbers are inactive results; nt = no result shown.

SMILES | PvdQ inh | ERp5 inh | Rtt109 HAT inh | PDI inh | Efflux pump mplx | Yeast cmpd fluor | Mdr1 pump inh | CaCdr2 efflux inh | Cdr1 pump inh
CC(=O)Nc1ccc2c(c1)C(=O)N(C)[C@@H]1CC[C@H](CC(=O)NCC3CC3)O[C@H]1CO2 | nt | 5 | nt | nt | nt | nt | nt | nt | nt
Cc1cccc(-c2ccc([C@@H]3[C@H]4CN(C(=O)Cc5ccccn5)CC(=O)N4[C@H]3CO)cc2)c1 | nt | -11 | nt | nt | nt | nt | nt | nt | nt
CCNc1nc2[nH]c(=O)c3c(c2s1)OC(N)=C(C#N)C3c1ccc(C)cc1 (stereo not given) | -7 | nt | 4 | 22 | 0 | nt | nt | nt | nt
CCOc1cc2[nH]c(=S)n(CCC(=O)NCc3ccc(OC)cc3)c(=O)c2cc1OCC | -12 | nt | -2 | -1 | 0.4* | 102 | 0 | 127 | 0
c1ccc2c(c1)Cc1cc(CN3CCOCC3)ccc1-2 | -14 | nt | -1 | 8 | 5.9* | 84 | 0 | 122 | 0
Cc1ccc(NC(=O)COC(=O)c2cc(Cl)ccc2Cl)c(Br)c1 | -16 | nt | 4 | 2 | 1.3* | 97 | 0 | 87 | 0
C[C@H](CO)N1C[C@H](C)[C@H](CN(C)Cc2ccc(C(F)(F)F)cc2)OCCCC[C@H](C)Oc2ccc(NS(=O)(=O)c3cn(C)cn3)cc2C1=O | nt | -3 | nt | nt | nt | nt | nt | nt | nt
CC(C)CCN1C(=O)c2cccc3c(N)ccc(c23)C1=O | 7 | 1 | -15 | 2 | 0.5* | 335* | 0 | 110 | 0
O=[N+]([O-])c1ccc(Nc2ccccc2)c2nonc12 | 1 | 2 | 6 | -10 | 0 | nt | nt | nt | nt
Cc1ccc(S(=O)(=O)N(C)C[C@@H]2OCCCC[C@H](C)Oc3ccc(NC(=O)c4ccccc4)cc3C(=O)N([C@H](C)CO)C[C@H]2C)cc1 | nt | -2 | nt | nt | nt | nt | nt | nt | nt
CCOc1cc(/C=N/NC(=O)CSc2nncn2C)ccc1OCC(N)=O | 4 | 2 | -2 | -8 | 0 | nt | nt | nt | nt
O=C(C1CCCO1)N1CCN(C(=S)Nc2ccc(F)cc2)CC1 (stereo not given) | -17 | 8 | -12 | -3 | 2.5* | 107 | 0 | 108 | 0
O=C(/C=C/c1ccc(Br)cc1)c1ccc(NC(=O)c2ccco2)cc1 | -7 | nt | 5 | 1 | 5.8* | 107 | 0 | 108 | 0
CCCCCCCCCCCCCCCC[n+]1ccc(/C=N/O)cc1 | -68 | 13 | -6 | 1 | 2.0* | 108 | 0 | 118 | 0
COc1ccc(CCNC(=O)c2ccc(-c3ccc([N+](=O)[O-])cc3Cl)o2)cc1 | -12 | -6 | 2 | 6 | 6.7* | 142 | 0 | 100 | 0
Cc1cc(C)cc(N(C(=O)Cn2nnc(-c3ccccc3)n2)C(C(=O)NC2CCCCC2)c2ccccn2)c1 (stereo not given) | -11 | nt | 3 | -11 | 6.4* | 105 | 0 | 101 | 0
O=C(Oc1ccccc1)c1ccc(NC(=O)c2ccco2)cc1 | -6 | 0 | 1 | -156 | 0 | nt | nt | nt | nt
C[C@@H]1CCCCO[C@H](CN(C)C(=O)Nc2ccc(F)cc2)[C@H](C)CN([C@@H](C)CO)C(=O)c2cc(NC(=O)CCCN(C)C)ccc2O1 | nt | -2 | nt | nt | nt | nt | nt | nt | nt
CC(C)NC(=O)N(C)C[C@@H]1Oc2c(NS(=O)(=O)c3cn(C)cn3)cccc2C(=O)N([C@H](C)CO)C[C@@H]1C | nt | -4 | nt | nt | nt | nt | nt | nt | nt
COC(=O)[C@H](CCSC)NC(=O)NCc1cccs1 | 16 | nt | 13 | 4 | 6.7* | 110 | 0 | 102 | 0
COc1cc(OC)cc(C(=O)N/N=C/c2ccc(OC)c(COc3ccc4ccccc4c3)c2)c1 | -20 | nt | -8 | 8 | 0.6* | 106 | 0 | 112 | 0
COc1ccc(/C(O)=C2\C(=O)C(=O)N(CCN(C)C)C2c2cccc(OC)c2OC)cc1 (stereo not given) | -8 | nt | -7 | -2 | 6.5* | 101 | 0 | 98 | 0
COc1cc([N+](=O)[O-])ccc1NC(=O)NN1CCN(C)CC1 | 10 | -16 | 3 | 4 | 5.3* | 84 | 0 | 93 | 0
O=C(COC(=O)/C=C/c1cccc(C(F)(F)F)c1)Nc1ccc(Cl)cn1 | -11 | 3 | 1 | 9 | 0.6* | 102 | 0 | 92 | 0
COc1ccc(-n2c(Cc3cccn3C)nnc2SCC(=O)Nc2cccc(F)c2)cc1 | -1 | 0 | -7 | nt | 0 | 84 | 0 | 100 | 0
CCC1=C(OC(=O)N(CC)CC)N2C(=O)OC(=NCCOC)[C@]2(Cc2ccccc2)[C@H]2C1=CC[C@H]1C(=O)N(CC)C(=O)[C@H]12 | -8 | -2 | -4 | 0 | 0 | nt | nt | nt | nt

Compound activity: PubChem BioAssay, several laboratories
